Experiment [1] is described as follows: circadian clock period modulators, cell-based, LOPAC library, luminescence reporter (AID 2774).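 Also: values are relative to mean of DMSO wells on each plate.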 The note with it: circadian reporter cells, at 7 µM, actives lie on both sides.
The subject of experiment [2] is Hepatitis C virus NS3 helicase. As to the kind of experiment: HCV NS3 helicase inhibitors, primary screen, biochemical, fluorescence polarization, LOPAC1280 library (AID 687035; in the data active = inhibition above about 37%). The conditions noted are these: Purified HCV NS3 helicase, Cy5-dT15 ssDNA binding fluorescence polarization; stronger effect = higher value; concentration not given here.
The nature of experiment [3]: Cy5 fluorescence quenching or enhancement artefacts, artefact control for HCV NS3 helicase inhibitor project, biochemical, LOPAC1280 (AID 687037). The conditions noted are these: Cy5-DNA-NS3h complex fluorescence interference counterscreen. Background: The purpose of a counterscreen is to sort out artefacts and off-target activity.
A short description of experiment [4]: sensitizers of A549 cells to miR-34 induction, primary screen, imaging, A549 dox-inducible miR-34, nuclei and caspase counts (AID 1347080;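 active = compounds whose cell count with miR-34 switched on is under 0.7 times the count with it off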). The conditions noted are these: A549 miR-34 inducible, Hoechst nuclei count, 48 h.
A short description of experiment [5]: phospholipid biosynthesis inhibitors in animal cells, primary screen, cell-based, LOPAC library, screen 4 (AID 1347384). The note with it: phospholipid biosynthesis inhibition screen, at 10 µM.
Experiment [6] is described as follows: viability rescue of complex I mutant cybrids, primary screen, cell-based, galactose medium, ATP luminescence (AID 1645843;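 active = z-score of at least 1.8 in each of two replicates, scored against plate mean and spread of sample wells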;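 also: positive z means more ATP and so rescue of galactose-driven cybrid death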). The conditions noted are these: complex I mutant cybrid cells, 72 h, stronger effect = higher value.
Setting [7] is: stronger effect = lower value, cell number ratio, induced over uninduced.
The mark [8] stands for this setting: measured here: relative caspase fold change +Dox/-Dox.
The mark [9] stands for this setting: measured here: total cells with miR-34 induction, stronger effect = lower value.
The mark [10] stands for this setting: measured here: total cells without miR-34 induction.

The source made the active and inactive calls. Unless noted, no rule for the calls is given here.

Usually inhibition stands for the drop in the measured response relative to a control, in per cent.

Consider `O=C(O)[C@H]1NCCC[C@H]1C(=O)O`, for which the period change in experiment [1] is 0.06 h (inactive). Besides, in experiment [2], the inhibition is -2% (inactive). In addition, in experiment [3], the fluorescence ratio (interference) is 1 (inactive). Moreover, the fold change in experiment [4] (setting [7]) was 1.06 (inactive); in experiment [4] (setting [8]), 2.09. The cell count in experiment [4] (setting [9]) was determined as 10400; in experiment [4] (setting [10]), 9820. Also, in experiment [5], the molecule was called inactive. The z-score in experiment [6] is 0.52 (inactive).

As to `NC1(C(=O)O)CCc2cc(C(=O)O)ccc21` (centres undefined), in experiment [1], the period change is 0.185 h (inactive). The inhibition in experiment [2] is -1% (inactive). Besides, the fluorescence ratio (interference) in experiment [3] is 1 (inactive). Besides, the results for the fold change in experiment [4] (setting [7]) and in experiment [4] (setting [8]) were 0.993 (inactive) and 1.76, respectively. The figures for the cell count in experiment [4] (setting [9]) and in experiment [4] (setting [10]) were 10900 and 11000, respectively. For the same molecule, the call in experiment [5] was inactive. Further, the z-score in experiment [6] is 0.185 (inactive).

On to `N[C@@H](Cc1ccc(O)c(I)c1)C(=O)O`, for which the period change in experiment [1] was 0.02 h (inactive). For the same molecule, the inhibition in experiment [2] is -4% (inactive). Moreover, in experiment [3], the fluorescence ratio (interference) was 0.9 (inactive). Also, the results for the fold change in experiment [4] (setting [7]) and in experiment [4] (setting [8]) were 1.11 (inactive) and 0.663, respectively. Moreover, the cell count in experiment [4] (setting [9]) was found to be 11600; in experiment [4] (setting [10]), 10400. Moreover, the result in experiment [5] was inactive. The z-score in experiment [6] was 0.59 (inactive).

Turning to `COc1cc2c(CCNC(C)=O)c[nH]c2cc1O`, the period change in experiment [1] was -0.175 h (inactive). In experiment [2], the inhibition is -2% (inactive). Moreover, the fluorescence ratio (interference) in experiment [3] was 1 (inactive). Also, the fold change in experiment [4] (setting [7]) was 0.921 (inactive); in experiment [4] (setting [8]) it was 1.6. In addition, the figures for the cell count in experiment [4] (setting [9]) and in experiment [4] (setting [10]) were 10100 and 11000, respectively. Moreover, the molecule was classed as inactive in experiment [5]. Further, the z-score in experiment [6] is -0.44 (inactive).

For the molecule `Nc1nc(Cl)nc2c1ncn2[C@@H]1O[C@H](CO)[C@H](O)C1O` (some centres undefined), the period change in experiment [1] was -0.125 h (inactive). The inhibition in experiment [2] was 0% (inactive). In experiment [3], the fluorescence ratio (interference) is 1 (inactive). The fold change in experiment [4] (setting [7]) was 1.07 (inactive); in experiment [4] (setting [8]), 1.14. Also, the cell count in experiment [4] (setting [9]) was 1860; in experiment [4] (setting [10]) it was 1750. In addition, the molecule was called inactive in experiment [5]. Besides, in experiment [6], the z-score is -0.705 (inactive).

Turning to `OC1(c2ccc(Cl)cc2)CCN(Cc2c[nH]c3ccccc23)CC1`, the period change in experiment [1] was 0.165 h (inactive). For the same molecule, the inhibition in experiment [2] was -8% (inactive). The fluorescence ratio (interference) in experiment [3] was 0.9 (inactive). For the same molecule, the figures for the fold change in experiment [4] (setting [7]) and in experiment [4] (setting [8]) were 1.01 (inactive) and 1.16, respectively. Besides, the cell count in experiment [4] (setting [9]) was 7020; in experiment [4] (setting [10]), 6940. Moreover, in experiment [5], the molecule was called inactive. Further, the z-score in experiment [6] was -0.735 (inactive).

Regarding `CC(C)COC(=O)OCN1C(=O)CN(CCN2CC(=O)N(COC(=O)OCC(C)C)C(=O)C2)CC1=O`, the period change in experiment [1] was -0.045 h (inactive). The inhibition in experiment [2] was 1% (inactive). In addition, in experiment [3], the fluorescence ratio (interference) was 1 (inactive). Further, the fold change was 0.995 (inactive) in experiment [4] (setting [7]) and 1.59 in experiment [4] (setting [8]). Further, the figures for the cell count in experiment [4] (setting [9]) and in experiment [4] (setting [10]) were 8180 and 8220, respectively. Further, the call in experiment [5] was inactive. Besides, the z-score in experiment [6] is 0.435 (inactive).

Regarding `CN1CCc2ccccc2Cc2[nH]c3ccccc3c2CC1`, the period change in experiment [1] was -0.08 h (inactive). The inhibition in experiment [2] is -2% (inactive). In addition, the fluorescence ratio (interference) in experiment [3] is 1 (inactive). The fold change is 1.04 (inactive) in experiment [4] (setting [7]) and 0.882 in experiment [4] (setting [8]). Also, the cell count was found to be 9860 in experiment [4] (setting [9]) and 9460 in experiment [4] (setting [10]). Also, the outcome in experiment [5] was inactive. Besides, the z-score in experiment [6] was -0.35 (inactive).

In the case of `CC(=O)C(C)=O`, the period change in experiment [1] is -0.125 h (inactive). The inhibition in experiment [2] was -3% (inactive). Further, the fluorescence ratio (interference) in experiment [3] is 1 (inactive). Moreover, the results for the fold change in experiment [4] (setting [7]) and in experiment [4] (setting [8]) were 1.06 (inactive) and 0.938, respectively. Also, the cell count came to 10100 in experiment [4] (setting [9]) and 9490 in experiment [4] (setting [10]). Also, in experiment [5], the outcome was inactive. Moreover, in experiment [6], the z-score is 0.23 (inactive).

Regarding `OC[C@H]1O[C@@H](n2cnc3cncnc32)[C@H](O)[C@@H]1O`, in experiment [1], the period change was 0.1 h (inactive). Also, the inhibition in experiment [2] was -4% (inactive). The fluorescence ratio (interference) in experiment [3] was 1 (inactive). Moreover, the results for the fold change in experiment [4] (setting [7]) and in experiment [4] (setting [8]) were 1.03 (inactive) and 1.29, respectively. Further, the results for the cell count in experiment [4] (setting [9]) and in experiment [4] (setting [10]) were 10800 and 10600, respectively. Also, the call in experiment [5] was inactive. Moreover, the z-score in experiment [6] is -0.28 (inactive).

With `Nc1nc(Nc2ccccc2)nc2c1ncn2[C@@H]1O[C@H](CO)[C@H](O)C1O` (some centres undefined), the period change in experiment [1] is -0.07 h (inactive). Besides, in experiment [2], the inhibition was -4% (inactive). The fluorescence ratio (interference) in experiment [3] was 1 (inactive). Besides, the fold change is 0.974 (inactive) in experiment [4] (setting [7]) and 1.23 in experiment [4] (setting [8]). Besides, the cell count came to 9660 in experiment [4] (setting [9]) and 9910 in experiment [4] (setting [10]). Moreover, the molecule was classed as inactive in experiment [5]. The z-score in experiment [6] is 0.02 (inactive).

Source of the values: PubChem BioAssay.
